Measured potencies and affinities stand elsewhere. Calls of active or inactive are those of the source.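 How the source made its calls: active means every repeat run showing a signal drop whose fitted half-maximal concentration is at most twice the top tested concentration; inconclusive means repeat runs disagree, or flat partial drop, or poor fit; inactive means the rest.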

The nature of the test: HEK293T cytotoxicity, dose response, cytotoxicity control for miR-122 modulator project, cell-based, activator set, cherry-pick (AID 720690). Particulars: HEK293T viability, CellTiter-Glo luminescence, 48 h; series mostly up to 26 µM. For orientation: Cellular ATP, detected with luciferase, serves as a proxy for viable cell number.
Turning to `CCC(=O)Nc1ccc2c(c1)C(=O)N(C)[C@@H]1CC[C@H](CC(=O)NCCN3CCCCC3)O[C@H]1CO2`, the result was inactive.

`COCC(=O)NC[C@H]1[C@@H](c2ccc(C3=CCCC3)cc2)[C@@H](CO)N1C(=O)C1CC1`: the result was inactive. The entry for `C[C@@H]1CN([C@H](C)CO)S(=O)(=O)c2ccc(C3=CCCCC3)cc2O[C@@H]1CN(C)C(=O)Cc1ccncc1` is “inactive”. The entry for `C[C@@H]1CN([C@H](C)CO)C(=O)c2cc(-c3cncnc3)cnc2O[C@H]1CN(C)Cc1ccc(Oc2ccccc2)cc1` is “inactive”. As to `O=C(NC[C@H]1[C@@H](c2ccccc2)[C@@H](CO)N1CC1CCCC1)c1ccncc1`, the call was inactive.

The record behind these values is PubChem BioAssay AID720690 (Broad Institute, 2013).
